Experimental data published in the supplement of paper PMC10849652.
About 8,800 targets were measured; listed, in parts, are those with a hit and a random draw of the rest. About 0.5% of all pairs of compound and target were hits. A number with no mark means an inactive call.

Tests used:
Test in all cases: log2 fold change, soluble protein after heating vs DMSO (PISA); higher = thermal stabilisation; K562 lysate, 10 uM; active = over 0.2 and 3.5 SD of the protein, either way, in both replicates (recomputed)
vemurafenib = compound: CCCS(=O)(=O)Nc1ccc(F)c(C(=O)c2c[nH]c3ncc(-c4ccc(Cl)cc4)cc23)c1F [vemurafenib]
Method in brief: (§1)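 Dounce homogenisation of K562 pellets in PBS pH 7.4 with 1 mM MgCl2 produced a crude extract, used at 1 mg/mL protein. Exposure to 10 μM compound lasted 30 min, and aliquots were then heated for 3 min across 48°C-58°C, pooled and brought to 0.5% NP-40 at 4°C. The supernatant after 21,000xg for 90 min was quantified by TMTpro 16plex LC-MS/MS with channel sums equalised. Duplicate values are given as log-two fold change in thermal stability relative to solvent controls.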

[1] = compound: CCCS(=O)(=O)Nc1ccc(F)c(C(=O)c2c[nH]c3ncc(Cl)cc23)c1F
Method in brief: as §1

barasertib = compound: CCN(CCCOc1ccc2c(Nc3cc(CC(=O)Nc4cccc(F)c4)[nH]n3)ncnc2c1)CCOP(=O)(O)O [barasertib]
Method in brief: as §1

[2] = compound: CC[C@@H]1C(=O)N(C)c2cnc(Nc3ccc(C(=O)NC4CCN(C)CC4)cc3OC)nc2N1C1CCCC1
Method in brief: as §1

volasertib = compound: CC[C@@H]1C(=O)N(C)c2cnc(Nc3ccc(C(=O)N[C@H]4CC[C@H](N5CCN(CC6CC6)CC5)CC4)cc3OC)nc2N1C(C)C [volasertib]
Method in brief: as §1

[3] = compound: CCn1c(C(=O)N(C2CC2)C2CC2)cc2c3c(ncn3C)c(Nc3cc(C)n(C)n3)nc21
Method in brief: as §1

[4] = compound: CCn1cc(-c2ccnc3[nH]c(-c4cccc(CN(C)C)c4)cc23)c(-c2ccc(NC(=O)N(C)C)cc2)n1
Method in brief: as §1

[5] = compound: CN1CCC(CNc2ccc3ncc(-c4cccc(OC(F)(F)F)c4)n3n2)CC1
Method in brief: as §1

saracatinib = compound: CN1CCN(CCOc2cc(OC3CCOCC3)c3c(Nc4c(Cl)ccc5c4OCO5)ncnc3c2)CC1 [saracatinib]
Method in brief: as §1

sotrastaurin = compound: CN1CCN(c2nc(C3=C(c4c[nH]c5ccccc45)C(=O)NC3=O)c3ccccc3n2)CC1 [sotrastaurin]
Method in brief: as §1

alvocidib = compound: CN1CC[C@H](c2c(O)cc(O)c3c(=O)cc(-c4ccccc4Cl)oc23)[C@H](O)C1 [alvocidib]
Method in brief: as §1

Tubastatin A = compound: CN1CCc2c(c3ccccc3n2Cc2ccc(C(=O)NO)cc2)C1 [Tubastatin A]
Method in brief: as §1

[6] = compound: CNC(=O)C1=CC=CC=C1NC2=NC(=NC=C2Cl)NC3=C(C=C(C=C3)N4CCOCC4)OC
Method in brief: as §1

defactinib = compound: CNC(=O)c1ccc(Nc2ncc(C(F)(F)F)c(NCc3nccnc3N(C)S(C)(=O)=O)n2)cc1 [defactinib]
Method in brief: as §1

[7] = compound: CNc1nc(-c2ccc3c(N)n[nH]c3c2)cc(N2C[C@@H](C(=O)NC3CCCCC3)CC[C@H]2C)n1
Method in brief: as §1

encorafenib = compound: COC(=O)N[C@@H](C)CNc1nccc(-c2cn(C(C)C)nc2-c2cc(Cl)cc(NS(C)(=O)=O)c2F)n1 [encorafenib]
Method in brief: as §1

[8] = compound: COC(=O)[C@H](CCSC)NC(=O)C1=C(C=C(C=C1)NC[C@H](CS)N)C2=CC=CC=C2
Method in brief: as §1

alisertib = compound: COc1cc(Nc2ncc3c(n2)-c2ccc(Cl)cc2C(c2c(F)cccc2OC)=NC3)ccc1C(=O)O [alisertib]
Method in brief: as §1

[9] = compound: COc1cc2nc(-c3cc(F)ccc3O)nc(N[C@@H]3CNC[C@H]3C(C)(C)O)c2cc1OC
Method in brief: as §1

gefitinib = compound: COc1cc2ncnc(Nc3ccc(F)c(Cl)c3)c2cc1OCCCN1CCOCC1 [gefitinib]
Method in brief: as §1

Chain of UniProt Q8TDI0 (Q8TDI0 whole entry, looked up): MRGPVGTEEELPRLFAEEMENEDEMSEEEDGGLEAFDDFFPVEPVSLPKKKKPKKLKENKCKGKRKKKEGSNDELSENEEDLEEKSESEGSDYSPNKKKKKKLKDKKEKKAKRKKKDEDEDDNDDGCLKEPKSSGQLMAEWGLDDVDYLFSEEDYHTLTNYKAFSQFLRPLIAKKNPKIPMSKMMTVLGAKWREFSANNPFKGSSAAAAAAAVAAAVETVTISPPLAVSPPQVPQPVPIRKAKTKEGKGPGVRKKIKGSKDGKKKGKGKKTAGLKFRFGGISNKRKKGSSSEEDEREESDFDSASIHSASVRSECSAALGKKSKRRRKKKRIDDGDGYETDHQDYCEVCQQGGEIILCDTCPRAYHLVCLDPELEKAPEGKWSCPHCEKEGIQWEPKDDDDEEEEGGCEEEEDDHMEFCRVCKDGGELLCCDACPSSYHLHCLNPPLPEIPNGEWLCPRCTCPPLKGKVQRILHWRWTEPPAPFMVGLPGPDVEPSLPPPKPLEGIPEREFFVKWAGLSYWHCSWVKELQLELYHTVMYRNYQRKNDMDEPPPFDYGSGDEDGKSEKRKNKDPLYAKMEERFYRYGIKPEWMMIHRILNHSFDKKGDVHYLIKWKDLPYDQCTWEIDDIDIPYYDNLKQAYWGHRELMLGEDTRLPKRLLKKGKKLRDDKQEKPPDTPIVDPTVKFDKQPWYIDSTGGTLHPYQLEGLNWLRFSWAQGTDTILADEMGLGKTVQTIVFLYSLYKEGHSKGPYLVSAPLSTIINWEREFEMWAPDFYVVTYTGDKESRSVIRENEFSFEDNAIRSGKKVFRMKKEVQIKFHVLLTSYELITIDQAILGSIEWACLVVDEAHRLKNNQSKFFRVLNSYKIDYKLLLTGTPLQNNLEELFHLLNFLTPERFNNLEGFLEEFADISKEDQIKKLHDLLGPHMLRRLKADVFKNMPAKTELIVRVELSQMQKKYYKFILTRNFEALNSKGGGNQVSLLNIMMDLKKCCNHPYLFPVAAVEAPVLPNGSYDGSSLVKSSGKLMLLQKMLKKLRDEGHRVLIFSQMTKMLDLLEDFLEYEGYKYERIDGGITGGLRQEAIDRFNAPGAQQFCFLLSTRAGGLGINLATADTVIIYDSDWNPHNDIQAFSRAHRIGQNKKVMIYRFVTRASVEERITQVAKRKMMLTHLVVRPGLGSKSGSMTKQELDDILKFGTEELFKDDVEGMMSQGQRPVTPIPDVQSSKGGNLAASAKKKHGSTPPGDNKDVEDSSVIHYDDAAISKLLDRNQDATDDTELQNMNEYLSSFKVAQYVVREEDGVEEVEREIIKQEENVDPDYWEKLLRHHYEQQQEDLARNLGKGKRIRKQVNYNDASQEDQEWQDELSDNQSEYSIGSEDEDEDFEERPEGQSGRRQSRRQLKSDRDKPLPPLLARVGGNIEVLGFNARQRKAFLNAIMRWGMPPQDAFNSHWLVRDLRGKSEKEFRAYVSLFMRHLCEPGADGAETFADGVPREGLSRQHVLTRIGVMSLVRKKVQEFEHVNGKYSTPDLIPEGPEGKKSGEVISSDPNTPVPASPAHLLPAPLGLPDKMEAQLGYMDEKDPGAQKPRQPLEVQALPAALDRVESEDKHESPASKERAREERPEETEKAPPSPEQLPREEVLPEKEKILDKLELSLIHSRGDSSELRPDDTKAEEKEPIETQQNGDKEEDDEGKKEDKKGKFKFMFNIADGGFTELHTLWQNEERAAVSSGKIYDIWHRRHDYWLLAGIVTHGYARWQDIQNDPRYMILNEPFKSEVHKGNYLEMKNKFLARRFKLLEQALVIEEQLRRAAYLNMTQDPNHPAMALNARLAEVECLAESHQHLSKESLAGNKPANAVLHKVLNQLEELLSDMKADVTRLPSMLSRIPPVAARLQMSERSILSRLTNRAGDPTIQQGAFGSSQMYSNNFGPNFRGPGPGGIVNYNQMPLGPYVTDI
Chain of UniProt Q13315 (Q13315 whole entry, looked up): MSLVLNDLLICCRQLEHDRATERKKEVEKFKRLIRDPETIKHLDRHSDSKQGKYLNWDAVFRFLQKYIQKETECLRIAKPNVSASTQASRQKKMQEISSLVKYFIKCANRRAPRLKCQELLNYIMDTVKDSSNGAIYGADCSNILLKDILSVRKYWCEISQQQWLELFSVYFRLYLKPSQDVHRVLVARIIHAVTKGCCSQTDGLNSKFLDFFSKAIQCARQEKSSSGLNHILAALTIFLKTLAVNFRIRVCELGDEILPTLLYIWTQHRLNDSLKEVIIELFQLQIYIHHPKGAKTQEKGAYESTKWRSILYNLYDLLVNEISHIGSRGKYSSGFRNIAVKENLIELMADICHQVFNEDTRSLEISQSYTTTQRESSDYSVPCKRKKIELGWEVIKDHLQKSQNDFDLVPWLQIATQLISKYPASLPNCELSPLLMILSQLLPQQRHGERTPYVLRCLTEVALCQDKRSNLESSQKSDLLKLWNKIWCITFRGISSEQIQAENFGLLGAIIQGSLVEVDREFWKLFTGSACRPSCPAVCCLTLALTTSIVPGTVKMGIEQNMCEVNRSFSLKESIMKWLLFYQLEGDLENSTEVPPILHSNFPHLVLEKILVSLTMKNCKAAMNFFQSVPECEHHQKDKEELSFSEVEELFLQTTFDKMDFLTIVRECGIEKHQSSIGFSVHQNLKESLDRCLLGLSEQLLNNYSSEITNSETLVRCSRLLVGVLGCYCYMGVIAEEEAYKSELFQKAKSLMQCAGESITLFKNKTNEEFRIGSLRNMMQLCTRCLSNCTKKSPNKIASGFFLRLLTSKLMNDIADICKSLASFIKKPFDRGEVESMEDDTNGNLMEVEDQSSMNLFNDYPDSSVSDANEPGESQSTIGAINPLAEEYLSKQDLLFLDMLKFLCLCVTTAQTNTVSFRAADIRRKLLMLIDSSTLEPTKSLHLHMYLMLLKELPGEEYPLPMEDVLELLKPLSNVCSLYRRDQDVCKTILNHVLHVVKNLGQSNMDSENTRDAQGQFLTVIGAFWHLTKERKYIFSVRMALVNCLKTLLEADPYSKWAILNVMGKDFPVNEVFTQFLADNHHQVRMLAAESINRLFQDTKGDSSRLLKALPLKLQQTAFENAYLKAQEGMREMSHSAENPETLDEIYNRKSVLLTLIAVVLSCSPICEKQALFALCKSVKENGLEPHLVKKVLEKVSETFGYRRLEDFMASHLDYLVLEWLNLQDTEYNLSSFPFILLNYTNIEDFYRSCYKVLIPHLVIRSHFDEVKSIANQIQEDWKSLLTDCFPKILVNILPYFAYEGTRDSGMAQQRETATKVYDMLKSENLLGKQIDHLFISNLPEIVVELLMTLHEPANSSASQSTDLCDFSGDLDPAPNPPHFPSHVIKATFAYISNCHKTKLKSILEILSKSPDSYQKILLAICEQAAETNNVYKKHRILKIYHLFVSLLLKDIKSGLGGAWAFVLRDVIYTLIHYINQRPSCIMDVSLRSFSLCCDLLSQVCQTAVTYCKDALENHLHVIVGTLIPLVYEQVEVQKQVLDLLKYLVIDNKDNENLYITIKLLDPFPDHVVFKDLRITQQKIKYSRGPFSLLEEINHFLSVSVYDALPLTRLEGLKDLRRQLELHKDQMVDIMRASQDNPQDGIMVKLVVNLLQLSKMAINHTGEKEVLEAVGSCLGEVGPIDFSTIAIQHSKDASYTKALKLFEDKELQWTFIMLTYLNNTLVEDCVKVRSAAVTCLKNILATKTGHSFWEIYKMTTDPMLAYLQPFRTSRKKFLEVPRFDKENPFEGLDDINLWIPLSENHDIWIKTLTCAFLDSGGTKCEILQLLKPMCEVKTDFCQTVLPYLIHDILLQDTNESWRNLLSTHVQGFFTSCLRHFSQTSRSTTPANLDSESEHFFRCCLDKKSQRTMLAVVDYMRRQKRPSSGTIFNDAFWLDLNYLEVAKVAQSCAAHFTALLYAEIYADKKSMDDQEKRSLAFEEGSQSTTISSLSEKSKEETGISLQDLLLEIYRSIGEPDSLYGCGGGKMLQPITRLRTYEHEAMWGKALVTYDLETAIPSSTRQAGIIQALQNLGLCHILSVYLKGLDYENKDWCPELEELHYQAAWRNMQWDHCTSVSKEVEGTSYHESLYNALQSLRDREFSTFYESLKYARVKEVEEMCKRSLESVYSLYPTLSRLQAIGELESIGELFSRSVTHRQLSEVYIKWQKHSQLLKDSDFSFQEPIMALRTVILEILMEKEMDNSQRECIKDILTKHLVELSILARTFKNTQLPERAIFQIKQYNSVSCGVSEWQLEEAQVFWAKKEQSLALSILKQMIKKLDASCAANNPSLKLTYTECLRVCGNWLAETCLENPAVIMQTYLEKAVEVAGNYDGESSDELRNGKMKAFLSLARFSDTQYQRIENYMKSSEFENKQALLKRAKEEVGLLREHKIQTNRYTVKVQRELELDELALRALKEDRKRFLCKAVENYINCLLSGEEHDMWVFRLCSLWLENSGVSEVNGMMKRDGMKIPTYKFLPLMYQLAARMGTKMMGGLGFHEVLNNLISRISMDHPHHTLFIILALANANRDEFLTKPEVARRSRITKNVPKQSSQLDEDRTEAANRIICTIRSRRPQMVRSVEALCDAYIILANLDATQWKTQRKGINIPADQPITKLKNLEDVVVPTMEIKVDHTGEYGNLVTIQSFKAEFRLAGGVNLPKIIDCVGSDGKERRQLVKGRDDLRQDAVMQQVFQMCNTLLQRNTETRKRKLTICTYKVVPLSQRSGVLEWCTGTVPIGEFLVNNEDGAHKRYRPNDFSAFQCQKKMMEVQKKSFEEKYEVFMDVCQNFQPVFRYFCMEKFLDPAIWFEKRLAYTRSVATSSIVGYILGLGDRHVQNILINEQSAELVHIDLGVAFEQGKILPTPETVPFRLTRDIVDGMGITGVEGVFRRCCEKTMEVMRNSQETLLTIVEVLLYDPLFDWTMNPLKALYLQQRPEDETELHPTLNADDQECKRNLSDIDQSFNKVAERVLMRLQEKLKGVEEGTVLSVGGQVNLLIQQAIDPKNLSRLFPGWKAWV
Chain of UniProt Q9Y6H1 (Q9Y6H1 whole entry, looked up): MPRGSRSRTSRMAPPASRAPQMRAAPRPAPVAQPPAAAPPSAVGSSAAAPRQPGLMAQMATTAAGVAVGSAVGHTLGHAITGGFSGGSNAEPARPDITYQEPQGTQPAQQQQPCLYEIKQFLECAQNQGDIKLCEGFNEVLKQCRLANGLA

Row | Target | log2 fold change (vemurafenib) | log2 fold change [1] | log2 fold change (barasertib) | log2 fold change [2] | log2 fold change (volasertib) | log2 fold change [3] | log2 fold change [4] | log2 fold change [5] | log2 fold change (saracatinib) | log2 fold change (sotrastaurin) | log2 fold change (alvocidib) | log2 fold change (Tubastatin A) | log2 fold change [6] | log2 fold change (defactinib) | log2 fold change [7] | log2 fold change (encorafenib) | log2 fold change [8] | log2 fold change (alisertib) | log2 fold change [9] | log2 fold change (gefitinib)
1 | CELF2 isoform 3 (UniProt O95319) | 0.082 | 0.013 | 0.031 | 0.096 | -0.05 | 0.001 | 0.074 | -0.095 | 0.021 | -0.023 | 0.067 | -0.025 | 0.019 | 0.018 | -0.02 | 0.108 | -0.031 | 0.037 | -0.079 | -0.061
2 | CCDC25 (UniProt Q86WR0) | -0.033 | 0.008 | 0.01 | 0.027 | 0.005 | -0.023 | 0.581 (active) | -0.079 | 0.007 | -0.009 | 0.132 | 0 | -0.012 | -0.025 | 0.075 | 0.008 | 0.083 | -0.027 | -0.005 | 0.01
3 | CCNA2 (UniProt P20248) | -0.033 | -0.004 | -0.056 | 0.022 | -0.018 | -0.03 | -0.183 | 0.169 | 0.001 | 0 | 0.044 | 0.011 | -0.002 | 0.037 | -0.017 | 0.005 | -0.012 | -0.029 | 0.176 | 0.019
4 | ATRIP (UniProt Q8WXE1) | 0.174 | 0.002 | -0.036 | -0.281 (active) | -0.06 | -0.013 | 0.031 | -0.001 | 0.048 | 0.002 | 0.012 | -0.105 | -0.074 | -0.114 | -0.141 | 0.068 | -0.061 | 0.016 | 0.03 | 0.026
5 | C18orf25 (UniProt Q96B23) | -0.014 | 0.014 | 0.004 | 0.1 | -0.013 | -0.059 | -0.035 | 0.015 | -0.032 | 0.009 | -0.014 | 0.123 | 0.034 | 0.084 | 0.041 | -0.005 | -0.067 | 0.019 | -0.027 | 0.029
6 | CDC123 (UniProt O75794) | -0.052 | 0.014 | 0.04 | -0.12 | -0.05 | 0.032 | 0.018 | -0.021 | 0.012 | 0.013 | 0.019 | -0.125 | 0.009 | 0.007 | -0.03 | 0.018 | 0.136 | -0.004 | -0.023 | -0.001
7 | CDC45 isoform 3 (UniProt O75419) | 0.009 | 0.042 | -0.015 | -0.05 | -0.017 | -0.05 | -0.096 | -0.04 | 0.007 | 0.027 | 0.031 | -0.138 | 0.031 | 0.028 | -0.017 | 0.001 | 0.019 | 0.023 | 0.009 | -0.034
8 | CDKN1C (UniProt P49918) | -0.275 | -0.003 | -0.041 | 0.027 | -0.066 | 0.019 | 0.073 | 0.03 | -0.14 | -0.054 | -0.035 | -0.056 | 0.025 | -0.186 | -0.067 | -0.037 | -0.019 | -0.082 | 0.046 | -0.136
9 | ATM (UniProt Q13315) | -0.063 | -0.004 | 0.041 | 0.005 | -0.078 | 0.021 | -0.089 | 0.071 | -0.011 | 0.032 | -0.048 | 0.013 | 0.013 | 0.105 | -0.005 | -0.031 | 0.087 | -0.01 | 0.078 | 0.022
10 | CHD5 (UniProt Q8TDI0) | -0.034 | 0.022 | 0.034 | 0.165 | -0.028 | -0.026 | 0.051 | -0.019 | 0.026 | 0.026 | -0.005 | -0.022 | 0 | -0.042 | 0.037 | 0.024 | 0.033 | -0.016 | -0.009 | -0.001
11 | CHAF1A (UniProt Q13111) | 0.005 | 0.005 | 0.006 | 0.029 | 0.003 | -0.009 | 0.029 | 0.004 | 0.038 | -0.016 | -0.003 | -0.089 | -0.019 | 0.02 | 0.038 | 0.003 | 0.063 | -0.107 | -0.01 | -0.065
12 | CARS isoform 3 (UniProt P49589) | 0.011 | 0.004 | -0.032 | -0.01 | -0.052 | 0.02 | 0.004 | -0.029 | 0.005 | 0.041 | 0.006 | -0.041 | 0.001 | -0.013 | -0.01 | -0.013 | 0.213 (active) | 0.003 | -0.005 | -0.019
13 | CHCHD2 (UniProt Q9Y6H1) | 0.076 | -0.025 | 0.011 | 0.102 | 0.086 | 0.108 | 0.16 | -0.094 | -0.011 | 0.054 | -0.061 | 0.031 | -0.003 | -0.079 | -0.024 | -0.044 | -0.126 | -0.051 | -0.033 | 0.28
14 | CCDC47 (UniProt Q96A33) | 0.011 | 0.032 | 0.002 | 0.024 | 0.014 | 0.018 | -0.02 | -0.09 | -0.003 | 0.007 | 0.009 | 0.016 | -0.015 | 0.004 | -0.028 | -0.045 | -0.037 | 0.037 | -0.035 | -0.011
15 | BTAF1 (UniProt O14981) | 0.029 | 0.026 | 0.029 | -0.029 | -0.058 | 0.045 | -0.138 | 0.051 | 0.008 | 0.006 | -0.001 | -0.106 | 0.021 | -0.013 | 0 | 0.021 | 0.008 | 0.018 | -0.008 | 0.009
16 | CAPN15 (UniProt O75808) | 0.04 | -0.046 | 0.077 | -0.007 | 0.027 | 0.013 | 0.037 | 0.016 | 0.032 | -0.091 | -0.01 | -0.043 | 0.001 | -0.014 | 0.19 | -0.029 | 0.03 | -0.03 | 0.024 | -0.024
